# Measurements as given in PubChem BioAssay (NCATS).
# “And” between values parts separate entries of the source, which are not always exact repeats. Equal values may be shown once. Inconclusive results are not listed. Unmarked numbers belong to inactive results. The source made the active and inactive calls. Calls come from the whole dose curve; as a rule, active = well fitted curve in the direction sought with a large enough effect; inconclusive = small, poorly fitted or top-dose-only effect, or another doubt; inactive = no such curve, though single readings can be large; an effect the other way counts as inactive or inconclusive.
# Experiments:
# [1] = Viability qHTS for spleen associated tyrosine kinase inhibitor (SYKi) naive MV4-11 cells (AID 1963823); note: nearly all actives have a fitted effect of over 40% in size
# Procedure, shortened: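 CellTiter-Glo luminescence, 10 min room-temperature incubation, gave viability. Cells: naive MV4-11 (500/well), treated 72 hr at 37 C, 5% CO2.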
# [2] = Quantitative highthroughput screen to assess conditional lethalithy of NOMO1 cells grown in Human Plasma-Like Medium with dialyzed fetal bovine serum (HPLM+ds) (AID 1963878); note: nearly all actives have a fitted effect of over 35% in size;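 for Viability: 100% = DMSO wells and 0% = empty wells on each plate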
# Procedure, shortened: (§1)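 Each medium arm—HPLM with 10% dialyzed FBS, or RPMI1640 with 5 mM glucose and 10% untreated or dialyzed FBS—was screened against an 11-point, 3-fold compound titration for 48 h at 37 °C, with CellTiter-Glo luminescence as endpoint.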
# [3] = Quantitative highthroughput screen to assess conditional lethalithy of P12 Ichikawa cells grown in Human Plasma-Like Medium with dialyzed fetal bovine serum (HPLM+ds) (AID 1963879); settings: Potency: viability; note: nearly all actives have a fitted effect of over 35% in size
# Procedure, shortened: as §1
# [4] = Quantitative highthroughput screen to assess conditional lethalithy of P12 Ichikawa cells grown in RPMI1640 with dialyzed fetal bovine serum (RPMI+ds) (AID 1963880); settings: Potency: P12-Ichikawa viability; note: nearly all actives have a fitted effect of over 35% in size
# Procedure, shortened: as §1
# [5] = Quantitative highthroughput screen to assess conditional lethalithy of P12 Ichikawa cells grown in RPMI1640 with untreated serum (RPMI+s) (AID 1963881); settings: Potency: viability; note: nearly all actives have a fitted effect of over 35% in size
# Procedure, shortened: as §1
# [6] = Quantitative highthroughput screen to assess conditional lethalithy of SEM cells grown in Human Plasma-Like Medium with dialyzed fetal bovine serum (HPLM+ds) (AID 1963882); note: nearly all actives have a fitted effect of over 35% in size; for Viability: series mostly up to about 46 µM
# Procedure, shortened: as §1
# [7] = Quantitative highthroughput screen to assess conditional lethalithy of SEM cells grown in RPMI1640 with unreated serum (RPMI+s) (AID 1963883); note: nearly all actives have a fitted effect of over 35% in size
# Procedure, shortened: as §1
# [8] = Cellular viability qHTS for adrenocortical cancer (ACC) cell line NCI-H295R (AID 1963990); note: nearly all actives have a fitted effect of over 60% in size
# Procedure, shortened: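 Compound titrations (up to 46 uM final) are applied to NCI-H295R cultures for 48 h at 37C. Viable cell number is estimated by CellTiter-Glo signal, normalised to DMSO and doxorubicin controls.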
# [9] = Cellular viability qHTS for adrenocortical cancer (ACC) cell line SW-13 (AID 1963989); settings: SW-13 ACC cells viability, CellTiter-Glo, 48 h; activity (max response): stronger effect = lower value; note: nearly all actives have a fitted effect of over 65% in size;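 for activity (max response): cells grown in serum-free medium with ITS supplement; % is set by controls: 0 for no effect and ±100 for the full control effect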
# Procedure, shortened: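 48 h treatment, SW-13 in ITS/DMEM serum-free; doses up to 46 uM; readout CellTiter-Glo luminescence; curve fit four-parameter logistic.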
# [10] = Quantitative highthroughput screen to assess conditional lethalithy of SEM cells grown in RPMI1640 with dialyzed fetal bovine serum (RPMI+ds) (AID 1963884); note: nearly all actives have a fitted effect of over 35% in size
# Procedure, shortened: as §1
# [11] = Quantitative highthroughput screen to assess conditional lethalithy of NOMO1 cells grown in RPMI1640 with dialyzed fetal bovine serum (RPMI+ds) (AID 1963877); note: nearly all actives have a fitted effect of over 30% in size
# Procedure, shortened: as §1
# Potency is the fitted concentration of half-maximal effect.
compound,measurement,setting,value
COc1ccc(S(=O)(=O)Nc2cc(-c3c(O)ccc4ccccc34)c(O)c3ccccc23)cc1,Potency,[1],1.18 µM (active)
same,Potency,[2],20.9 µM (active)
same,Potency,[3],16.6 µM (active)
same,Potency,[4],18.7 µM (active)
same,Potency,[5],20.9 µM (active)
same,Potency,[6],14.8 µM (active)
same,Potency,[7],7.43 µM (active)
same,Potency,[8],28.2 µM (active)
CC(=O)N1CCN(c2ccc(O)cc2)CC1,Potency,[1],inactive
same,activity (max response),[9],7.26%
Cc1ccc(Nc2nccc(N(C)c3ccc4c(C)n(C)nc4c3)n2)cc1S(N)(=O)=O,Potency,[1],0.742 µM (active)
same,Potency,[6],16.6 µM (active)
same,Potency,[7],14.8 µM (active)
same,Potency,[10],14.8 µM (active)
same,activity (max response),[9],-20.1%
same,Potency,[8],inactive
COCc1c(C(C)C)nc(C(C)C)c(/C=C/[C@@H](O)C[C@@H](O)CC(=O)O)c1-c1ccc(F)cc1,Potency,[1],0.168 µM (active)
same,Potency,[9],2.59 µM (active)
COc1ccc2cc3[n+](cc2c1OC)CCc1cc2c(cc1-3)OCO2,Potency,[1],4.22 µM (active) and 1.48 µM (active)
same,Potency,[3],18.7 µM (active)
same,Potency,[5],18.7 µM (active)
same,Potency,[7],20.9 µM (active)
same,Potency,[10],18.7 µM (active)
same,Potency,[9],10.3 µM (active) and 8.91 µM (active)
same,Potency,[8],inactive
CC(C)(C)NC(=O)Nc1cccc(Nc2ncc(F)c(NC(C)(C)CO)n2)c1,Potency,[1],1.48 µM (active)
same,Potency,[2],inactive
same,Potency,[7],7.43 µM (active)
same,Potency,[10],6.62 µM (active)
CC(C)C[C@H](NC(=O)[C@@H](O)[C@H](N)Cc1ccccc1)C(=O)O,Potency,[1],inactive
same,Potency,[11],20.9 µM (active)
same,Potency,[8],inactive
COc1ccccc1C(=O)Nc1cc2c(cc1N1CCCC1)n(C)c(=O)n2C,Potency,[1],8.2 µM (active)
same,activity (max response),[9],-26.1%
Cc1ncc(NC(=O)c2cccc(C(F)(F)F)c2)cc1-c1cnc(OC2CCOCC2)c(N2CCOCC2)c1,Potency,[1],6.61 µM (active)
same,Potency,[9],22.4 µM (active)
C[C@H]1NCc2cc(-c3ccc4c(=O)c(C(=O)O)cn(C5CC5)c4c3OC(F)F)ccc21,Potency,[1],inactive
same,activity (max response),[9],-8.27%
C[C@]1(c2nc3c(C(N)=O)cccc3[nH]2)CCCN1,Potency,[1],inactive
same,Potency,[6],inactive
same,activity (max response),[9],7.65%
same,Potency,[8],inactive
O=C(Nc1ccc([N+](=O)[O-])cc1Cl)c1cc(Cl)ccc1O,Potency,[1],920 nM (active) and 934 nM (active)
same,Potency,[3],3.72 µM (active)
same,Potency,[4],2.96 µM (active)
same,Potency,[5],2.35 µM (active)
same,Potency,[9],142 nM (active) and 447 nM (active)
Cn1c(=O)c(F)c(Nc2ccc(I)cc2F)c2c(=O)n(C[C@@H](O)CO)cnc21,Potency,[1],0.0332 µM (active)
same,Potency,[7],6.62 µM (active)
same,Potency,[10],2.09 µM (active)
CCc1c2c(nc3ccc(OC(=O)N4CCC(N5CCCCC5)CC4)cc13)-c1cc3c(c(=O)n1C2)COC(=O)[C@]3(O)CC,Potency,[1],2.99 µM (active) and 263 nM (active)
same,Potency,[3],1.18 µM (active)
same,Potency,[4],1.18 µM (active)
same,Potency,[5],0.833 µM (active)
same,Potency,[6],2.35 µM (active)
same,Potency,[7],1.87 µM (active)
same,Potency,[10],1.48 µM (active)
same,Potency,[9],3.66 µM (active) and 3.55 µM (active)
CN(Cc1cnc2nc(N)nc(N)c2n1)c1ccc(C(=O)N[C@@H](CCC(=O)O)C(=O)O)cc1,Potency,[1],10.6 nM (active) and 37.2 nM (active)
same,Potency,[3],0.0662 µM (active)
same,Potency,[4],0.105 µM (active)
same,Potency,[6],0.132 µM (active)
same,Potency,[7],1.05 µM (active)
same,Potency,[10],0.0833 µM (active)
same,Potency,[9],18.4 nM (active) and 251 nM (active)
same,Potency,[8],13 nM (active) and 316 nM (active)
O=S(=O)(O)c1ccc2cc(N=Nc3cc(S(=O)(=O)O)c4cccnc4c3O)ccc2c1,Potency,[1],inactive
same,activity (max response),[9],-15.7%
O=C(O)c1ccc(CCCc2ccc(OCCc3ccc(F)cc3)cc2)o1,Potency,[1],5.17 µM (active)
same,Potency,[9],17.8 µM (active)
C[C@@H]1COCCN1c1cc(=O)n2c(n1)N(Cc1cncc(Cl)c1)[C@H](C(F)(F)F)CC2,Potency,[1],6.51 µM (active)
same,Potency,[4],9.33 µM (active)
same,Potency,[5],9.33 µM (active)
same,activity (max response),[9],2.98%
CC1(C)O[C@@H]2C[C@H]3[C@@H]4CCC5=CC(=O)C=C[C@]5(C)[C@H]4[C@@H](O)C[C@]3(C)[C@]2(C(=O)CO)O1,Potency,[1],inactive
same,activity (max response),[9],-6.19%
C1CCN2C[C@@H]3C[C@@H](CN4CCCC[C@@H]34)[C@H]2C1,Potency,[1],inactive
same,activity (max response),[9],-0.968%
Cc1cc2nc3c(=O)[nH]c(=O)nc-3n(C[C@H](O)[C@H](O)[C@H](O)CO)c2cc1C,Potency,[1],inactive
same,activity (max response),[9],8.72%
